Experimental data published in PubChem BioAssay (NCI).
This is part of a sample that, as a whole, favours compounds with a hit. Of some 79,000 tested, about 15% had one in any assay. A number with no mark means an inactive call. Active and inactive are the calls of the source. Rule as the data show it: active = growth inhibition above about 70%; inactive = the rest. Where a SMILES comes first, the peptide text is derived from it. [ ]: non-standard residue; d: D form. The star is where a group is joined. ξ: configuration not given here. ξF = NC(Cc1ccccc1)C(=O)O; Cbz = O=C(OCc1ccccc1)*; Sar = CNCC(=O)O

Tests used:
[1] = NCI Yeast Anticancer Drug Screen. Data for the rad50 strain (AID 155);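 also: 0% = growth of vehicle-only cultures of the same strain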; settings: S. cerevisiae rad50 strain growth inhibition; at 50.0 µM; hits give high values
Method in brief: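 Yeast carrying a defined DNA repair defect were exposed to test compounds, and growth was compared with vehicle-treated controls to give percent inhibition.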

[2] = NCI Yeast Anticancer Drug Screen. Data for the mec2-1 strain (AID 157); settings: S. cerevisiae mec2-1 strain, at 50.0 µM, hits give high values
Method in brief: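 Mutant yeast (mec2-1) grown with compound; growth inhibition relative to vehicle control reported.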

[3] = NCI Yeast Anticancer Drug Screen. Data for the sgs1 mgt1 strain (AID 161);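 also: 0% = growth of cultures given vehicle only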; settings: S. cerevisiae sgs1 mgt1 strain, at 50.0 µM, hits give high values
Method in brief: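 This yeast growth screen uses a strain with defined DNA-repair lesions; compound-treated growth is compared with vehicle-treated growth.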

[4] = NCI Yeast Anticancer Drug Screen. Data for the cln2 rad14 strain (AID 165);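 also: 0% = growth equal to vehicle treated cultures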; settings: S. cerevisiae cln2 rad14 strain, at 50.0 µM, hits give high values
Method in brief: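 Readout is yeast growth inhibition versus vehicle-treated controls, using a strain with cln2 and rad14 alterations exposed to compound.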

[5] = NCI Yeast Anticancer Drug Screen. Data for the bub3 strain (AID 167); settings: S. cerevisiae bub3 mutant strain, at 50.0 µM, hits give high values
Method in brief: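 Compounds were applied to a genetically altered yeast strain carrying a cell-cycle control defect. Growth inhibition was scored against vehicle-treated controls.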

[6] = NCI Yeast Anticancer Drug Screen. Data for the mlh1 rad18 strain (AID 175); settings: S. cerevisiae mlh1 rad18 strain growth inhibition; at 50.0 µM; hits give high values
Method in brief: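 Genetically defined yeast (DNA repair-deficient) exposed to compounds; growth inhibition determined relative to vehicle.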

Compound	growth inhibition [1]	growth inhibition [2]	growth inhibition [3]	growth inhibition [4]	growth inhibition [5]	growth inhibition [6]
[Mn+2].[NH-]CC(=O)NC(Cc1ccccc1)C(=O)O.[NH-]CC(=O)NC(Cc1ccccc1)C(=O)O (stereo unspecified)	-15.5%	-11.3%	-10.7%	-34.2%	4.05%	-8%
Cc1nc(N)c(N2CCN(Cc3ccccc3)CC2)c(=O)[nH]1	-26.4%	1.85%	-33.9%	16.8%	29.6%	-25.3%
Brc1ccc2noc(-c3ccccc3)c2c1	29.4%	2.25%	31.6%	-1.6%	9.95%	16.9%
CCOc1cccc(N)c1	-69.2%	-20.7%	-55.5%	-51%	-41.7%	-80.2%
CCCCC1OCCOC1C1COCCO1 (stereo unspecified)	-7.25%	-21.9%	-10.8%	-6%	2.55%	6.7%
ClC1=CC(Cl)=C2N=C(N3CCCC3)N=C3N=C(C(Cl)(Cl)Cl)N=C1N32	-2.8%	22.6%	3.6%	-13.4%	3.2%	-20.4%
CC(=O)N/N=C1/NN(C(C)=O)C2(S1)C(=O)Nc1ccc(C)cc12 (stereo unspecified)	-4.15%	38.8%	40.1%	28.8%	24.8%	7.7%
Nc1ccc(S(=O)(=O)Nc2nc(CN3CCCCC3)cs2)cc1	7.25%	-2.5%	3.3%	-38.5%	-1.4%	-7.85%
CC12CC1CCCC2OC(=O)c1cc([N+](=O)[O-])cc([N+](=O)[O-])c1 (stereo unspecified)	4.75%	2.15%	-5.7%	-12.7%	-7.65%	-0.15%
CC1(C)COC(c2cc(Br)ccc2Br)=N1	4.9%	-16.2%	7%	3.45%	-3.3%	1.35%
BrC1=C(c2ccccc2)SC(Br)=C(c2ccccc2)S1	1.55%	4.45%	1.2%	21.7%	5.45%	3.75%
CN(CC(=O)NC(Cc1ccccc1)C(=O)O)C(=O)OCc1ccccc1 (stereo unspecified) (Cbz-[Sar]-[ξF]-OH)	-16.9%	-7.95%	-1.2%	-6.2%	-16.1%	-10.6%
CCOC1C[C@H]2C[C@H]3[C@@H]4CC=C5C[C@@H](OC(C)=O)CC[C@]5(C)[C@H]4CC[C@]3(C)C2=C(C)O1 (stereo partly specified)	20.9%	12.7%	22.9%	36%	8.05%	20.6%
Oc1ccccc1/C=N\Sc1ccc(Br)cc1	23.9%	13.8%	22%	4.25%	3.95%	17%
N#CC(=O)Nc1cccc(Cl)c1	-13.1%	-8.05%	-16.4%	-19.7%	-3.05%	-0.15%
OCC(CO)(CO)CO	18.9%	-0.7%	-6.8%	-16.1%	28.8%	-5.3%
O=[N+]([O-])c1ccc(-c2ccccc2)c([N+](=O)[O-])c1	-3.05%	0.35%	-29.8%	-31.9%	1.5%	17.6%
Cc1ccc(S(=O)(=O)Oc2c([N+](=O)[O-])cc(-c3ccccc3)cc2[N+](=O)[O-])cc1	47.8%	37.4%	63%	34.5%	0.7%	31%
CSc1c2c([nH]c(=O)c1C#N)-c1ccccc1CC2	-6.5%	-1.4%	4.85%	15.1%	-3.65%	3.95%
CC(C)CC1OCC(C)(C)C(C(C)C)O1 (stereo unspecified)	-8%	-6.1%	-17.4%	2%	-0.4%	0.4%
CN1C(=O)c2ccccc2Cc2c(Cl)ncnc21	-0.5%	26.4%	11.2%	-1.45%	28.6%	2.1%

Compound	growth inhibition [1]	growth inhibition [2]	growth inhibition [3]	growth inhibition [4]	growth inhibition [5]	growth inhibition [6]
CCOC(=O)CC(=O)c1cc(OC)c(OC)c(OC)c1	7.05%	16.8%	8.4%	-75%	39.9%	20.4%
Nc1ccccc1C(=O)CCc1c[nH]c2ccccc12	5.05%	9.05%	7.6%	-42.4%	-12.1%	12.3%
C/C=C(\C)c1cc(=O)c2c(C)cc3c(c2o1)C(=O)c1c(OC)cccc1C3=O	14.2%	-14.8%	-1.05%	-4.65%	-6.95%	23.9%
CN(Cc1ccccc1)C(=O)NC1CCCCC1	2.3%	0.05%	4.8%	-22.8%	3.4%	2.55%
C=CCCCCCCCCC(=O)NCCN1CCOCC1	84.5% (active)	93.8% (active)	99.2% (active)	93.8% (active)	91.8% (active)	98.2% (active)
COC(=O)C(O)C(O)C(O)C(O)C(O)CO (stereo unspecified)	-1.4%	-12.1%	0.25%	-45.4%	-8.6%	-5.3%
Cc1ccccc1-c1c2ccccc2cc2c1ccc1ccccc12	12%	-21.7%	-5.05%	-20.9%	9.35%	0.35%
CC(=O)c1cccc(NC(=O)OCC2CC3C=CC2C3)c1 (stereo unspecified)	25.4%	27.1%	45.9%	4%	52.8%	52.3%
C[n+]1ccc(/C(C#N)=N/O)cc1	-16.4%	-39.9%	-20.6%	20.6%	-25.8%	-28.9%
Cc1cc2c(=O)cc(-c3ccc(O)cc3)oc2c(C(=O)O)c1C	2.7%	-4.45%	14.3%	24.8%	0.6%	4.4%
CC(Br)C(=O)Nc1ccc(C(=O)O)c(O)c1 (stereo unspecified)	3.85%	-32.8%	-18.8%	20.9%	-7.5%	2.95%
COc1cc(C(=O)C(C)Br)cc(OC)c1OC (stereo unspecified)	3.1%	46.1%	64.9%	-23%	68.2%	62.4%
O=C(NN1C(=O)C(Cl)C1c1cccc([N+](=O)[O-])c1)c1ccccc1O (stereo unspecified)	-17.4%	-26.1%	-37.5%	1.1%	-27.1%	-25.1%
O=C(NCCCl)NCC1CCCO1 (stereo unspecified)	-9.35%	-1.25%	-13.8%	-48.9%	-4.75%	0.15%
Oc1ccc(Cl)cc1-c1cc(-c2ccccc2)nc(=S)[nH]1	-12.7%	-34.8%	-17.6%	-0.2%	-1.3%	-3.6%
c1ccc(Cc2nnc(Cc3ccccc3)nn2)cc1	10.8%	8.35%	2.7%	7.25%	21.4%	7%
Cc1ccccc1/C=C1/N=C(c2ccccc2)OC1=O	-27.3%	-17.4%	-19.7%	0.9%	-14.4%	-6.85%
N#CC1=C(N)N(c2ccccc2)C(c2ccccc2)C1(C#N)C#N (stereo unspecified)	6.45%	14.2%	-8.3%	-4.9%	-22.9%	-4.75%
O=C(O)CCc1nc(-c2ccccc2-n2cccc2)no1	-43.8%	-36.1%	-30.4%	38.2%	-15.4%	8.2%
CC1=C2CCCCC2(C)C=C(C(=O)O)C1=O (stereo unspecified)	22.2%	50.5%	18.8%	34.6%	12.2%	23.4%
